Measured values reported in PubChem BioAssay (NCATS).
Values joined by “and” are separate entries in the source; they are usually repeats but may differ in a detail not shown here. Equal values may be shown once. Records with an inconclusive call do not appear. Active and inactive are the calls of the source.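 The calls were made as follows, unless noted: active = compounds whose dose series gives a full or clear partial fitted curve of increased nuclear translocation; inconclusive = weak partial curve or effect only at the top dose; inactive = no dose-dependent translocation response.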

tested on: not listed separately; experiment: Stat Signaling Pathway (AID 446; active = well fitted curve in either direction with a large enough effect, not every such curve was filed as active;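 also: ME-180 cervical cancer cells given 40 pM IL-6 alongside compound; SIE-controlled beta-lactamase reporter measured as 460/530 nm FRET emission ratio; % is scaled to controls: 0 for no effect and ±100 for the full control effect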); conditions: ME-180 SIE beta-lactamase reporter, IL-6 stimulated, 5 h; at 17.2 µM (top of the series)
Summary of the method: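 Overnight-plated ME-180 cells bearing a STAT Inducible Element beta-lactamase reporter; 5 h co-exposure to compound and 40 pM IL-6; values normalized to 300 pM IL-6 and 125 nM JAK inhibitor controls.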

SMILES	activity, negative = inhibition
Nc1ccc(O)c(C(=O)O)c1	-23.9% (inactive)
Cc1ccc(C(=O)c2ccc(CC(=O)O)n2C)cc1	-8.7% (inactive)
COc1cc(/C=C/C(=O)CC(=O)/C=C/c2ccc(O)c(OC)c2)ccc1O	-22.7% (inactive)
CCCSc1ccc2nc(NC(=O)OC)[nH]c2c1	-7.64% (inactive) and -2.74% (inactive)
Nc1cc(-c2ccncc2)c[nH]c1=O	-17.5% (inactive)
O=C(O)Cc1ccc(-c2ccccc2)cc1	-10.3% (inactive) and 7.71% (inactive)
Cc1c(Nc2ncccc2C(=O)O)cccc1C(F)(F)F	-19.6% (inactive)
O=C(O)c1ccccc1Nc1cccc(C(F)(F)F)c1	-14.4% (inactive) and -17.3% (inactive)
CC1(C)S[C@@H]2[C@H](NC(=O)[C@H](N)c3ccccc3)C(=O)N2[C@H]1C(=O)O	1.21% (inactive)
Cc1c(N)c(=O)n(-c2ccccc2)n1C	3.23% (inactive)

same assay, conditions: ME-180 (cervical carcinoma) SIE beta-lactamase reporter, IL-6 stimulated, 5 h; at 38 µM (top of the series)

SMILES	activity, negative = inhibition
CN1CCc2ccccc2Cc2[nH]c3ccccc3c2CC1	-13.2% (inactive)
c1cnc2c(c1)ccc1cccnc12	-9.47% (inactive)
Cc1ccc(O)c(N=Nc2ccccc2)n1	-4.23% (inactive)
O=C(Nc1ccccc1)c1cc([N+](=O)[O-])ccc1Cl	-18.8% (inactive)
COC(=O)c1c(C)[nH]c(C)c1C(=O)c1ccccc1Cc1ccccc1	-23% (inactive)
O=C(O)c1cc([N+](=O)[O-])ccc1NCCCc1ccccc1	-16.2% (inactive)
N#C/C(=C\c1ccc(O)c(O)c1)C(=O)NCc1ccccc1	-18.4% (inactive)
CN1CCc2cc(NC(=O)Nc3cccnc3)ccc21	4.31% (inactive)
NCCNC(=O)c1ncsc1-c1cccc(F)c1	3.48% (inactive)
CC(C)(C=O)Cc1cc(C(C)(C)C)c(O)c(C(C)(C)C)c1	-12.1% (inactive)
C[N+]1(C)CCC(OC(=O)C(c2ccccc2)c2ccccc2)CC1	22.3% (inactive)
C=C[C@H]1CN2CC[C@@H]1C[C@@H]2[C@@H](O)c1ccnc2ccc(OC)cc12	-15% (inactive) and 18.5% (inactive)
CC(=O)SCC[N+](C)(C)C	1.77% (inactive)
NC[C@@H]1O[C@H](C23CC4CC(CC(C4)C2)C3)Cc2c1ccc(O)c2O	0.327% (inactive)
CN=c1nc(-c2ccccc2)n(-c2ccccc2)s1	8.46% (inactive)
C[N+](C)(CCCCCC[N+](C)(C)CCCN1C(=O)c2cccc3cccc(c23)C1=O)CCCN1C(=O)c2cccc3cccc(c23)C1=O	0.109% (inactive)
CN(C)C(N)=NCCC[C@H](N)C(=O)O	-11.7% (inactive)
N[C@H](CCCP(=O)(O)O)C(=O)O	14.7% (inactive)
Oc1cc2c(cc1O)CN(C(=S)NCCc1ccc(Cl)cc1)CCC2	6.62% (inactive)
NCCCS(=O)(=O)O	-2.17% (inactive)
Fc1ccc(C(OCCCc2cnc[nH]2)c2ccc(F)cc2)cc1	27.8% (inactive)
NO	11.6% (inactive)
NC(=O)C(=O)O	-1.18% (inactive)
COc1cc2c(CCNC(C)=O)c[nH]c2cc1Cl	-15.8% (inactive)

molecular target: Glucocorticoid receptor (Homo sapiens) (UniProt P04150); experiment: GR-GFP Redistribution (AID 450); conditions: U2OS GR-GFP nuclear translocation, laser cytometry, 2 h; also: potency is read from the fitted curve at half-maximal effect
Sequence (P04150 whole entry, looked up): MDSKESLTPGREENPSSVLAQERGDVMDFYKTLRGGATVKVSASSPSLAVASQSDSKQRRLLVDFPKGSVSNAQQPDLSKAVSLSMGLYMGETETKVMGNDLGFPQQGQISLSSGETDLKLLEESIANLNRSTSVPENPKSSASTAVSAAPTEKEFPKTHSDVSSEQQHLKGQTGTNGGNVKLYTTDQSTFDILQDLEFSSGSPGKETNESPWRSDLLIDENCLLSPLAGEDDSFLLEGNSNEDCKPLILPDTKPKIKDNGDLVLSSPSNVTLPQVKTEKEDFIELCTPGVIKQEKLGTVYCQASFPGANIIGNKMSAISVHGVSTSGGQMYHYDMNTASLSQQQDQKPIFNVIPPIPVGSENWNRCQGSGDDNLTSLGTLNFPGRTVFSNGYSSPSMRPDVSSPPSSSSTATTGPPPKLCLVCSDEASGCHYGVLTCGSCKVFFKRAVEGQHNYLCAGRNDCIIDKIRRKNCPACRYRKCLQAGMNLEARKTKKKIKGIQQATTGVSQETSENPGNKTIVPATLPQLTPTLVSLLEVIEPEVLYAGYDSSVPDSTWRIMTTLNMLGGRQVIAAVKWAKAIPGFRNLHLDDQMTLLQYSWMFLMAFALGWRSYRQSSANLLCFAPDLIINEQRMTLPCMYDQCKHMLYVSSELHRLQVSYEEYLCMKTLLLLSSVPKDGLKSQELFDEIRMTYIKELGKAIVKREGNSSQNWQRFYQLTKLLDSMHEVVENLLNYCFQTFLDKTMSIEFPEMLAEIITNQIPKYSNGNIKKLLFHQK

SMILES	Potency
Nc1ccc(O)c(C(=O)O)c1	> 20.6 µM (inactive)
CN1CCc2ccccc2Cc2[nH]c3ccccc3c2CC1	> 46 µM (inactive)
c1cnc2c(c1)ccc1cccnc12	> 46 µM (inactive)
Cc1ccc(O)c(N=Nc2ccccc2)n1	> 46 µM (inactive)
O=C(Nc1ccccc1)c1cc([N+](=O)[O-])ccc1Cl	> 46 µM (inactive)
N#C/C(=C\c1ccc(O)c(O)c1)C(=O)c1ccc(O)c(O)c1	> 46 µM (inactive)
COc1cc(/C=C/C(=O)CC(=O)/C=C/c2ccc(O)c(OC)c2)ccc1O	> 20.6 µM (inactive)
COC(=O)c1c(C)[nH]c(C)c1C(=O)c1ccccc1Cc1ccccc1	> 46 µM (inactive)
O=C(O)c1cc([N+](=O)[O-])ccc1NCCCc1ccccc1	> 46 µM (inactive)
N#C/C(=C\c1ccc(O)c(O)c1)C(=O)NCc1ccccc1	> 46 µM (inactive)
CN1CCc2cc(NC(=O)Nc3cccnc3)ccc21	> 46 µM (inactive)
NCCNC(=O)c1ncsc1-c1cccc(F)c1	> 46 µM (inactive)
CCCSc1ccc2nc(NC(=O)OC)[nH]c2c1	> 20.6 µM (inactive)
CC(C)(C=O)Cc1cc(C(C)(C)C)c(O)c(C(C)(C)C)c1	> 46 µM (inactive)
O=c1[nH]c2cc(C(F)(F)F)ccc2n1-c1cc(C(F)(F)F)ccc1O	> 46 µM (inactive)
Nc1cc(-c2ccncc2)c[nH]c1=O	> 20.6 µM (inactive)
C[N+]1(C)CCC(OC(=O)C(c2ccccc2)c2ccccc2)CC1	> 46 µM (inactive)

SMILES	Potency
O=C(O)Cc1ccc(-c2ccccc2)cc1	> 20.6 µM (inactive)
CC(=O)SCC[N+](C)(C)C	> 46 µM (inactive)
NC[C@@H]1O[C@H](C23CC4CC(CC(C4)C2)C3)Cc2c1ccc(O)c2O	> 46 µM (inactive)
O=C(O)c1ccccc1Nc1cccc(C(F)(F)F)c1	> 20.6 µM (inactive)
CN=c1nc(-c2ccccc2)n(-c2ccccc2)s1	> 46 µM (inactive)
C[N+](C)(CCCCCC[N+](C)(C)CCCN1C(=O)c2cccc3cccc(c23)C1=O)CCCN1C(=O)c2cccc3cccc(c23)C1=O	> 46 µM (inactive)
CN(C)C(N)=NCCC[C@H](N)C(=O)O	> 46 µM (inactive)
Cc1cc(NC(=O)Nc2ccc3c(ccn3C)c2)sn1	> 46 µM (inactive)
N[C@@H](CC(=O)O)C(=O)O	> 46 µM (inactive)
N[C@H](CCCP(=O)(O)O)C(=O)O	> 46 µM (inactive)
Oc1cc2c(cc1O)CN(C(=S)NCCc1ccc(Cl)cc1)CCC2	> 46 µM (inactive)
NCCCS(=O)(=O)O	> 46 µM (inactive)
Cc1c(N)c(=O)n(-c2ccccc2)n1C	> 20.6 µM (inactive)
Fc1ccc(C(OCCCc2cnc[nH]2)c2ccc(F)cc2)cc1	> 46 µM (inactive)
NC(=O)C(=O)O	> 46 µM (inactive)
COc1cc2c(CCNC(C)=O)c[nH]c2cc1Cl	> 46 µM (inactive)
